Laboratory results taken from PubChem BioAssay (Tox21).
“And” between values parts separate entries of the source, which are not always exact repeats. Identical values can stand only once. Results filed as inconclusive are left out. The source made the active and inactive calls. Calls come from the whole dose curve; as a rule, active = well fitted curve in the direction sought with a large enough effect in the repeat runs; inconclusive = weak or mixed curves; inactive = no such curve, though single readings can be large; an effect the other way counts as inactive or inconclusive.

Assays:
[1] = qHTS RealTime-Glo MT Cell Viability Assay in HepG2 cells - 40 hour (AID 1224870); note: nearly all actives have a fitted effect of over 50% in size
Method in brief: (§1)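 HepG2 cells (600/well) mixed with RealTime-Glo MT reagent, settled 5 h at 37 C/5% CO2 before compound addition. Nonlytic NanoLuc luminescence from viable-cell prosubstrate reduction read repeatedly during 40 h treatment at 37 C.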

[2] = A CellTox Green Cytotoxicity Assay to monitor cytotoxicity in HEK293 cells - 40 hour (AID 1224871); note: nearly all actives have a fitted effect of over 45% in size
Method in brief: (§2)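 Cytotoxicity was tracked continuously in HEK293 cells by a DNA-binding dye excluded from viable cells. Compounds were transferred in DMSO 5 h after seeding; fluorescence was recorded at intervals up to 40 h.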

[3] = qHTS RealTime-Glo MT Cell Viability Assay in HEK293 cells - 16 hour (AID 1224872); note: top concentration of the series differs between compounds; nearly all actives have a fitted effect of over 50% in size
Method in brief: (§3)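 HEK293 cells were seeded at 600 cells/well together with NanoLuc luciferase and cell-permeant prosubstrate, preincubated 5 h at 37 C/5% CO2, then given compound in DMSO by pintool. Luminescence from viable-cell prosubstrate reduction was read repeatedly over 40 h.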

[4] = qHTS RealTime-Glo MT Cell Viability Assay in HepG2 cells - 8 hour (AID 1224873); note: nearly all actives have a fitted effect of over 55% in size
Method in brief: as §1

[5] = qHTS RealTime-Glo MT Cell Viability Assay in HEK293 cells - 40 hour (AID 1224874); conditions: RealTime-Glo luminescence; max response: hits give low values; note: nearly all actives have a fitted effect of over 50% in size
Method in brief: (§4)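 Nonlytic bioluminescent viability monitoring. HEK293 at 600 cells/well with reagent; 5 h settle; compound transfer by pintool; plates held at 37 C and read at set time points.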

[6] = A CellTox Green Cytotoxicity Assay to monitor cytotoxicity in HEK293 cells - 24 hour (AID 1224875); note: series mostly up to about 77 µM; nearly all actives have a fitted effect of over 45% in size
Method in brief: as §2

[7] = A CellTox Green Cytotoxicity Assay to monitor cytotoxicity in HepG2 cells - 16 hour (AID 1224876); note: nearly all actives have a fitted effect of over 45% in size
Method in brief: (§5)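 Real-time, homogeneous cytotoxicity readout: dead-cell DNA staining by CellTox Green in HepG2 monolayers, fluorescence measured at timed intervals up to 40 h of continuous compound exposure.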

[8] = qHTS RealTime-Glo MT Cell Viability Assay in HepG2 cells - 32 hour (AID 1224877); note: nearly all actives have a fitted effect of over 55% in size
Method in brief: (§6)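 HepG2 cells were seeded at 600 cells/well together with NanoLuc luciferase and a cell-permeant prosubstrate, preincubated 5 h at 37 C/5% CO2, then pin-dosed with compounds in DMSO. Nonlytic luminescence from viable cells was read at each time point.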

[9] = A CellTox Green Cytotoxicity Assay to monitor cytotoxicity in HepG2 cells - 24 hour (AID 1224878); note: nearly all actives have a fitted effect of over 45% in size
Method in brief: as §5

[10] = qHTS RealTime-Glo MT Cell Viability Assay in HEK293 cells - 0 hour (AID 1224880)
Method in brief: as §4

[11] = A CellTox Green Cytotoxicity Assay to monitor cytotoxicity in HEK293 cells - 32 hour (AID 1224881); note: nearly all actives have a fitted effect of over 40% in size
Method in brief: as §2

[12] = A CellTox Green Cytotoxicity Assay to monitor cytotoxicity in HepG2 cells - 0 hour (AID 1224882); note: nearly all actives have a fitted effect of over 35% in size
Method in brief: as §5

[13] = A CellTox Green Cytotoxicity Assay to monitor cytotoxicity in HepG2 cells - 32 hour (AID 1224883); note: nearly all actives have a fitted effect of over 50% in size
Method in brief: as §5

[14] = A CellTox Green Cytotoxicity Assay to monitor cytotoxicity in HEK293 cells - 8 hour (AID 1224884); note: nearly all actives have a fitted effect of over 35% in size
Method in brief: as §2

[15] = qHTS RealTime-Glo MT Cell Viability Assay in HepG2 cells - 16 hour (AID 1224885); note: nearly all actives have a fitted effect of over 50% in size
Method in brief: as §6

[16] = qHTS RealTime-Glo MT Cell Viability Assay in HEK293 cells - 24 hour (AID 1224886)
Method in brief: as §3

[17] = qHTS RealTime-Glo MT Cell Viability Assay in HEK293 cells - 8 hour (AID 1224887)
Method in brief: as §4

[18] = qHTS RealTime-Glo MT Cell Viability Assay in HepG2 cells - 0 hour (AID 1224889); note: nearly all actives have a fitted effect of over 50% in size
Method in brief: as §6

[19] = A CellTox Green Cytotoxicity Assay to monitor cytotoxicity in HEK293 cells - 16 hour (AID 1224888); note: nearly all actives have a fitted effect of over 35% in size
Method in brief: as §2

[20] = A CellTox Green Cytotoxicity Assay to monitor cytotoxicity in HepG2 cells - 40 hour (AID 1224879); note: nearly all actives have a fitted effect of over 40% in size
Method in brief: as §5
% is set by controls: 0 for no effect and ±100 for the full control effect.

O=[N+]([O-])c1ccc(Cl)c(Cl)c1
inactive: outcome [1] | Potency [2] | outcome [3] | outcome [4] | max response [5] -5.48% and 3.8% | Potency [6] | Potency [7] | outcome [8] | Potency [9] | outcome [10] | Potency [11] | Potency [12] | Potency [13] | Potency [14] | outcome [15] | outcome [16] | outcome [17] | outcome [18]

O=[N+]([O-])c1cc([As](=O)(O)O)ccc1O
inactive: outcome [1] | Potency [2] | outcome [3] | outcome [4] | max response [5] 6.64% and -3.36% and 2.24% | Potency [6] | Potency [7] | outcome [8] | Potency [9] | outcome [10] | Potency [11] | Potency [12] | Potency [13] | outcome [15] | outcome [16] | outcome [17] | Potency [19] | outcome [18]

Cc1ccc(N=C=O)cc1N=C=O
inactive: outcome [1] | outcome [3] | outcome [4] | max response [5] 7.57% and -22.1% | Potency [6] | Potency [7] | outcome [8] | Potency [9] | Potency [20] | outcome [10] | Potency [11] | Potency [12] | Potency [13] | Potency [14] | outcome [15] | outcome [16] | outcome [17] | outcome [18]

Nc1ccc(N)cc1
inactive: outcome [1] | Potency [2] | outcome [3] | outcome [4] | max response [5] 13.6% and -13% | Potency [6] | Potency [7] | outcome [8] | Potency [9] | outcome [10] | Potency [11] | Potency [12] | Potency [13] | outcome [15] | outcome [16] | outcome [17] | Potency [19] | outcome [18]

Oc1c(Br)cc(Br)cc1Br
inactive: outcome [1] | Potency [2] | outcome [3] | outcome [4] | max response [5] -1.22% | Potency [6] | Potency [7] | outcome [8] | Potency [9] | outcome [10] | Potency [11] | Potency [12] | Potency [13] | Potency [14] | outcome [16] | outcome [17] | Potency [19] | outcome [18]

Nc1ncc([N+](=O)[O-])s1
inactive: outcome [1] | Potency [2] | outcome [3] | outcome [4] | max response [5] 0.802% and 3.01% | Potency [6] | Potency [7] | outcome [8] | Potency [9] | outcome [10] | Potency [11] | Potency [12] | Potency [13] | outcome [15] | outcome [16] | outcome [17] | Potency [19] | outcome [18]

Oc1ccc(Cl)cc1
inactive: outcome [1] | Potency [2] | outcome [3] | outcome [4] | max response [5] 3.34% and 1.68% and 3.82% | Potency [6] | Potency [7] | outcome [8] | Potency [9] | outcome [10] | Potency [11] | Potency [12] | Potency [13] | Potency [14] | outcome [16] | outcome [17] | outcome [18]

O=C(O)c1cc(Oc2ccc(C(F)(F)F)cc2Cl)ccc1[N+](=O)[O-]
inactive: outcome [1] | Potency [2] | outcome [3] | outcome [4] | max response [5] 3.72% [middle of 4 runs] | Potency [6] | Potency [7] | outcome [8] | Potency [9] | outcome [10] | Potency [11] | Potency [12] | Potency [13] | outcome [15] | outcome [16] | outcome [17] | Potency [19] | outcome [18]

CCCCCCCCCCCCCCCCCC(=O)O
inactive: outcome [1] | Potency [2] | outcome [3] | outcome [4] | max response [5] 2.01% and -1.45% and 0.984% | Potency [6] | Potency [7] | outcome [8] | Potency [9] | outcome [10] | Potency [11] | Potency [12] | Potency [13] | Potency [14] | outcome [16] | outcome [17] | outcome [18]

Cc1cccc(C)c1N
inactive: outcome [1] | outcome [3] | outcome [4] | max response [5] -0.963% and 19.7% | Potency [6] | Potency [7] | outcome [8] | Potency [9] | outcome [10] | Potency [11] | Potency [12] | Potency [13] | Potency [14] | outcome [16] | outcome [17] | outcome [18]

CC(=O)/C=C/c1ccccc1
inactive: outcome [1] | outcome [3] | outcome [4] | max response [5] 7.83% and 3.04% and 5.74% | Potency [6] | Potency [7] | outcome [8] | Potency [9] | outcome [10] | Potency [11] | Potency [12] | Potency [13] | outcome [15] | outcome [16] | outcome [17] | outcome [18]

O=S(=O)(O)OOS(=O)(=O)O
inactive: outcome [1] | outcome [3] | outcome [4] | max response [5] 2.97% [middle of 4 runs] | Potency [6] | Potency [7] | outcome [8] | Potency [9] | outcome [10] | Potency [11] | Potency [12] | Potency [13] | outcome [16] | outcome [17] | outcome [18]

N#Cc1ccccn1
inactive: outcome [1] | outcome [3] | outcome [4] | max response [5] -0.449% and 4.77% | Potency [6] | Potency [7] | outcome [8] | Potency [9] | outcome [10] | Potency [11] | Potency [12] | Potency [13] | Potency [14] | outcome [15] | outcome [16] | outcome [17] | outcome [18]

CN(C)CCC#N
inactive: outcome [1] | outcome [3] | outcome [4] | max response [5] 6.53% and 12.6% | Potency [6] | Potency [7] | outcome [8] | Potency [9] | outcome [10] | Potency [11] | Potency [12] | Potency [13] | outcome [15] | outcome [16] | outcome [17] | Potency [19] | outcome [18]

COC(C)(C)CCCC(C)C/C=C/C(C)=C/C(=O)OC(C)C (stereo unspecified)
inactive: outcome [1] | outcome [3] | outcome [4] | max response [5] 0.0106% | Potency [6] | Potency [7] | outcome [8] | Potency [9] | Potency [20] | outcome [10] | Potency [11] | Potency [12] | Potency [13] | Potency [14] | outcome [16] | outcome [17] | outcome [18]

Cc1cccc(C)c1NC(=O)CN1CCCC1=O
inactive: outcome [1] | outcome [3] | outcome [4] | max response [5] 1.79% and -7.42% and 6.42% | Potency [6] | Potency [7] | outcome [8] | Potency [9] | Potency [20] | outcome [10] | Potency [11] | Potency [12] | Potency [13] | outcome [16] | outcome [17] | Potency [19] | outcome [18]

O=C(O)CCCc1ccc(N(CCCl)CCCl)cc1
inactive: outcome [1] | outcome [3] | outcome [4] | Potency [6] | Potency [7] | outcome [8] | Potency [9] | outcome [10] | Potency [11] | Potency [12] | Potency [13] | Potency [14] | outcome [16] | outcome [17] | outcome [18]

COS(=O)(=O)OC
inactive: outcome [1] | outcome [3] | outcome [4] | max response [5] 1.63% and 22.3% | Potency [6] | Potency [7] | outcome [8] | Potency [9] | outcome [10] | Potency [11] | Potency [12] | Potency [13] | Potency [14] | outcome [16] | outcome [17] | Potency [19] | outcome [18]

CN(C)C(=O)C(c1ccccc1)c1ccccc1
inactive: outcome [1] | outcome [3] | outcome [4] | max response [5] 1.04% and -0.357% | Potency [6] | Potency [7] | outcome [8] | Potency [9] | Potency [20] | outcome [10] | Potency [11] | Potency [12] | Potency [13] | Potency [14] | outcome [16] | outcome [17] | outcome [18]

N#CN=C(N)N
inactive: outcome [1] | outcome [3] | outcome [4] | max response [5] 1.89% and 5.69% | Potency [6] | Potency [7] | outcome [8] | Potency [9] | Potency [20] | outcome [10] | Potency [11] | Potency [12] | Potency [13] | outcome [15] | outcome [16] | outcome [17] | outcome [18]
